Records with an inconclusive call do not appear. Calls of active or inactive are those of the source. Unless noted, the call rests on the fitted dose curve.
Key:
[1] = Nuclear factor erythroid 2-related factor 2/antioxidant responsive element (Nrf2/ARE) small molecule agonists: qHTS cell viability counter screen in human keratinocytes (AID 1919968; active means well fitted curve in the direction sought with a large enough effect in the repeat runs; an effect the other way counts as inactive or inconclusive; further: nearly all actives have a fitted effect of over 55% in size)
Method in brief: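 Cytotoxicity was multiplexed with the Nrf2/ARE luciferase assay in the same wells. Stably transfected HaCaT keratinocytes were treated with test compounds for 23 h at 37 C. Cell viability was then measured by CellTiter-Fluor fluorescence.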

[2] = Nuclear factor erythroid 2-related factor 2/antioxidant responsive element (Nrf2/ARE) small molecule agonists: luciferase reporter gene qHTS assay in human keratinocytes (AID 1919969); further: nearly all actives have a fitted effect of over 35% in size
[3] = target: Gonadotropin-releasing hormone receptor (Homo sapiens) (UniProt P30968); test: Human gonadotropin-releasing hormone receptor (GnRHR) small molecule agonists, calcium flux assay in GnRHR-HEK293 cells (AID 1920063); further: nearly all actives have a fitted effect of over 35% in size
Sequence of Gonadotropin-releasing hormone receptor (Homo sapiens) (P30968 whole entry, looked up): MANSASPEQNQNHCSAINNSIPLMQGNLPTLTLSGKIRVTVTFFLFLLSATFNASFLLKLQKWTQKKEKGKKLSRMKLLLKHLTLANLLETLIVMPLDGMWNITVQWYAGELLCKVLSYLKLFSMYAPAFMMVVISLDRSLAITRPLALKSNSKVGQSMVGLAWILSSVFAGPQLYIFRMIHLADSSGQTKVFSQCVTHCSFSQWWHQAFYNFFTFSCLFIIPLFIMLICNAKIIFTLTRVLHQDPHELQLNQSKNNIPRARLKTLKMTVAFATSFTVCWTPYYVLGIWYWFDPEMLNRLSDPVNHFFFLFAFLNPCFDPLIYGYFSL
Method in brief: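 Agonist activity was measured as intracellular calcium flux in HEK293 cells engineered to stably express human GnRHR. After dye loading for 1 hour at 37 C, compounds in DMSO were added and fluorescence was followed for 3 minutes.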

[4] = target: KiSS-1 receptor (Homo sapiens) (UniProt Q969F8); test: Human kisspeptin (KISS1R) small molecule agonists, calcium flux assay in KISS1R-HEK293 cells (AID 1920064; active means well fitted curve in the direction sought with a large enough effect in the repeat runs; an effect the other way counts as inactive or inconclusive)
Sequence of KiSS-1 receptor (Homo sapiens) (Q969F8 whole entry, looked up): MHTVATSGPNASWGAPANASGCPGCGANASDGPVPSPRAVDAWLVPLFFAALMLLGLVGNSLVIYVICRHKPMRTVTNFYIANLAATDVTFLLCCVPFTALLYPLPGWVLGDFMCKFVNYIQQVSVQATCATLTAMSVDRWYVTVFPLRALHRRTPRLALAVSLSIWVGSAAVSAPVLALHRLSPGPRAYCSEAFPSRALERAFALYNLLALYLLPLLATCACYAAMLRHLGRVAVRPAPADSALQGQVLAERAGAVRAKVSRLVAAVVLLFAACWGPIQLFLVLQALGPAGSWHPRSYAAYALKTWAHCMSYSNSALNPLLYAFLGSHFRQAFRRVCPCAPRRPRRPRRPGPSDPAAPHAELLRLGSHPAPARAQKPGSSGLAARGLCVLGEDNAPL
Method in brief: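 Agonist activity is monitored as intracellular calcium rise in engineered HEK293 cells carrying human KISS1R. Cells are dye-loaded for 1 h at 37 C before compound addition, and fluorescence is recorded for 3 min.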

[5] = G protein-coupled receptor (GPCR) small molecule agonists, calcium flux assay: HEK293 wild type cell line counter screen (AID 1920065)
Method in brief: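 Seed cells, incubate 18 h (37 C, 5% CO2); add calcium dye, 1 h at 37 C; pin-transfer compounds, ATP control or DMSO; read fluorescence 480/540 nm each second for 3 min.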

[6] = p53 small molecule agonists, cell-based qHTS assay with human liver microsomes (AID 1963577);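 further: p53 response element beta-lactamase reporter cells with liver microsomes plus NADPH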
Method in brief: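 16 h, 37 C exposure of p53RE-bla cells to compounds with human liver microsomes and NADPH (0.5 mg/mL final each); detection via LiveBLAzer mixture, 2 h dark at room temperature.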

[7] = p53 small molecule agonists, cell-based qHTS assay with rat liver microsomes (AID 1963578)
Method in brief: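 With rat liver microsomes and NADPH present (0.5 mg/mL final each), p53RE-bla cells are treated with compound for 16 h at 37 C. LiveBLAzer detection mixture is then applied for 2 h at room temperature in the dark.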

[8] = p53 small molecule agonists, cell-based qHTS assay with human liver microsomes: qHTS cell viability counter screen (AID 1963579); further: nearly all actives have a fitted effect of over 45% in size
Method in brief: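 In this multiplexed counter screen, the reporter plates were subsequently treated with CellTiter-Glo so that cell viability, reflected by luminescence, could be recorded for p53RE-bla cells dosed 16 h with compounds under microsomal activation (HLM and NADPH).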

[9] = p53 small molecule agonists, cell-based qHTS assay with rat liver microsomes: qHTS cell viability counter screen (AID 1963580); further: nearly all actives have a fitted effect of over 45% in size
Method in brief: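 After the beta-lactamase ratio was read, CellTiter-Glo was added to the same wells and luminescence measured at 30 min; cells had been treated 16 h at 37 C with compounds, rat liver microsomes and NADPH (0.5 mg/mL final each).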

[10] = p53 small molecule agonists, cell-based qHTS assay: qHTS cell viability counter screen (AID 1963581); further: nearly all actives have a fitted effect of over 45% in size
Method in brief: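 Viability was counter-screened in parallel with the p53 agonist reporter by measuring intracellular ATP luminescence in the same HCT-116 p53RE-bla wells after 16 h compound treatment at 37 C.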

[11] = target: 5-hydroxytryptamine receptor 2A (Homo sapiens) (UniProt P28223); test: 5-hydroxytryptamine receptor 2A (HTR2A) small molecule antagonists, cell-based qHTS assay (AID 1963586); further: nearly all actives have a fitted effect of over 45% in size
Sequence of 5-hydroxytryptamine receptor 2A (Homo sapiens) (P28223 whole entry, looked up): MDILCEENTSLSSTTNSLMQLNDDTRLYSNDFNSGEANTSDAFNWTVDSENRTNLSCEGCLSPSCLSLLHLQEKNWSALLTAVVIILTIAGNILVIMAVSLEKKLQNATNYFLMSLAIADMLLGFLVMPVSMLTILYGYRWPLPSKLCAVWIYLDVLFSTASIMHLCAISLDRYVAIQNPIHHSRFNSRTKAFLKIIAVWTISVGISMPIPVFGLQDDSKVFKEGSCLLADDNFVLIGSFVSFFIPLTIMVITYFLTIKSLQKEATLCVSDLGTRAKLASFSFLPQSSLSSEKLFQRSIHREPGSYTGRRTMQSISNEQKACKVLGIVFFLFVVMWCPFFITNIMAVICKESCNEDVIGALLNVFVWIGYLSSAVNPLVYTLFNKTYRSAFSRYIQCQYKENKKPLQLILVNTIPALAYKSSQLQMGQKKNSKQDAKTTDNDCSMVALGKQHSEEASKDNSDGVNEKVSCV
Method in brief: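 CHO cells stably expressing human HTR2A were plated for 18 h at 37 C, then loaded with calcium dye for 1 h. Compounds were preincubated 5 min at room temperature before DOI (4 nM solution) was added. Kinetic fluorescence was read for 3 min.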

[12] = target: 5-hydroxytryptamine receptor 2A (Homo sapiens) (UniProt P28223); test: 5-hydroxytryptamine receptor 2A (HTR2A) small molecule agonists, cell-based qHTS assay (AID 1963587); further: nearly all actives have a fitted effect of over 30% in size
Method in brief: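 CHO cells stably expressing human HTR2A, plated 18 h, loaded with calcium dye 1 h at 37 C. Agonist mode: compounds added and intracellular calcium fluorescence recorded kinetically for 2 min at 1 sec intervals.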

[13] = target: Muscarinic acetylcholine receptor M1 (Homo sapiens) (UniProt P11229); test: Cholinergic receptor muscarinic 1 (CHRM1) small molecule agonists, cell-based qHTS assay (AID 1963589); further: nearly all actives have a fitted effect of over 35% in size
Sequence of Muscarinic acetylcholine receptor M1 (Homo sapiens) (P11229 whole entry, looked up): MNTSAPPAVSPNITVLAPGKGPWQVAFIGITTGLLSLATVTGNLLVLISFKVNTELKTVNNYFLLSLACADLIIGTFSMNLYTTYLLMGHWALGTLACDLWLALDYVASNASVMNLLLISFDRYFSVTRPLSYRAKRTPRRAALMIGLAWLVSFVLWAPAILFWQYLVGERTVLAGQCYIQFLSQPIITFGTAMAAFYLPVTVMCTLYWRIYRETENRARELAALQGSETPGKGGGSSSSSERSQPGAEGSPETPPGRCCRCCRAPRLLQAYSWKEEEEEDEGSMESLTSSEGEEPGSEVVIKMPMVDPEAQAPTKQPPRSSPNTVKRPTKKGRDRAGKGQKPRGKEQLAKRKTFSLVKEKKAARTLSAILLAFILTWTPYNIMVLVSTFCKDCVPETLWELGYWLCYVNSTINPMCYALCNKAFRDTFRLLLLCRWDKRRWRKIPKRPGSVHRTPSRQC
Method in brief: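 Cells were plated and incubated 18 h at 37 C/5% CO2, loaded with calcium dye for 1 h at 37 C, then treated with compounds in DMSO. Fluorescence was recorded kinetically at 1 sec intervals.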

[14] = target: D(2) dopamine receptor (Homo sapiens) (UniProt P14416); test: Dopamine D2 receptor (DRD2) small molecule agonists, cell-based qHTS assay (AID 1963594); further: nearly all actives have a fitted effect of over 35% in size
Sequence of D(2) dopamine receptor (Homo sapiens) (P14416 whole entry, looked up): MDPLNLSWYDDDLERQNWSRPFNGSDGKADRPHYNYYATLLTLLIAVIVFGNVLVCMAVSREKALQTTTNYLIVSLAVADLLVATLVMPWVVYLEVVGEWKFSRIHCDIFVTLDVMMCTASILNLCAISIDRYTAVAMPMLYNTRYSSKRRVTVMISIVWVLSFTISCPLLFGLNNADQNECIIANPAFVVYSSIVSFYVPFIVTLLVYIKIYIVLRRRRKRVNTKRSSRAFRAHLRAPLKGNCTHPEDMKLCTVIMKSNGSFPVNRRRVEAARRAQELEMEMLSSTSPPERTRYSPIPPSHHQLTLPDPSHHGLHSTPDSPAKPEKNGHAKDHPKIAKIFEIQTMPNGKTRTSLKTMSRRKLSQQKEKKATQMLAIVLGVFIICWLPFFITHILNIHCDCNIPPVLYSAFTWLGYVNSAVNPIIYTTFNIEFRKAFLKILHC
Method in brief: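 HEK293 cells stably expressing human DRD2, pre-treated with PDE inhibitor Ro20-1724 (0.1 mM final) and compound 10 min at room temperature, then stimulated with NKH477 (200nM […]) for 30 min. cAMP read by HTRF (665/620 nm).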

[15] = target: D(2) dopamine receptor (Homo sapiens) (UniProt P14416); test: Dopamine D2 receptor (DRD2) small molecule antagonists, cell-based qHTS assay (AID 1963595; active means well fitted inhibition curve with a large enough effect in the signal ratio in the repeat runs, with a control signal flat; the % refers to the signal ratio)
Method in brief: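 DRD2-HEK293; 0.1 mM Ro20-1724; cpd 10 min RT; NKH477 200 nM + quinpirole 12 nM, 30 min RT; HTRF cAMP (cAMP-d2/anti-cAMP cryptate), 665/620 nm ratio after 1 h.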

[16] = target: Muscarinic acetylcholine receptor M1 (Homo sapiens) (UniProt P11229); test: Cholinergic receptor muscarinic 1 (CHRM1) small molecule antagonists, cell-based qHTS assay (AID 1963588); further: nearly all actives have a fitted effect of over 40% in size
Method in brief: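 Compounds were tested at 15 concentrations in three independent runs. Dye-loaded CHRM1-CHO cells were exposed 5 min at room temperature before stimulation by acetylcholine added at 50nM. Intracellular calcium was read kinetically on FDSS for 3 min.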

[17] = cAMP Responsive Elements (CRE) small molecule agonists, cell-based qHTS assay (AID 1963590)
Method in brief: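 Cells carrying a CRE-driven beta-lactamase reporter (HEK 293T) are seeded, incubated overnight (18 h), and treated with test compounds for 3 h at 37 C; reporter activity is then detected with a FRET substrate after 2 h at room temperature.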

[18] = cAMP Responsive Elements (CRE) small molecule antagonists, cell-based qHTS assay (AID 1963591; active means well fitted inhibition curve with a large enough effect in the signal ratio in the repeat runs, not every such curve was filed as active; the % refers to the signal ratio)
Method in brief: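 Cells (CRE-bla HEK 293T, DMEM with 10% dialyzed FBS and 25 mM HEPES) are seeded and incubated 18 h. Compounds are added with NKH477 agonist at 0.25 uM final for 3 h, then FRET substrate for 2 h.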

[19] = target: Beta-2 adrenergic receptor (Homo sapiens) (UniProt P07550); test: Adrenergic beta2 receptor (ADRB2) small molecule antagonists, cell-based qHTS assay (AID 1963592); further: series mostly up to about 92 µM; nearly all actives have a fitted effect of over 50% in size
Sequence of Beta-2 adrenergic receptor (Homo sapiens) (P07550 whole entry, looked up): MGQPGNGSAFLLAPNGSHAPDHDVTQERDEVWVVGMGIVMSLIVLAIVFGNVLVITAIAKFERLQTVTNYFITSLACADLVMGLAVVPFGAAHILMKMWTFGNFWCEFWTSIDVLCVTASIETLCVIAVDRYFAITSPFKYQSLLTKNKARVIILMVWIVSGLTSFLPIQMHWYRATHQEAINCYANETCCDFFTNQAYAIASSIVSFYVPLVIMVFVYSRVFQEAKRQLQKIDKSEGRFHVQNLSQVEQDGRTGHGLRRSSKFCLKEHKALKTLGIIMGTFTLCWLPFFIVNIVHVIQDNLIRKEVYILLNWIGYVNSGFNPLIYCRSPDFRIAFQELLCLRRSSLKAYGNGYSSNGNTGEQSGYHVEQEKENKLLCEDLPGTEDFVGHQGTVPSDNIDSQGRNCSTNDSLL
Method in brief: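 Assay format: CHO-ADRB2 cells, 18-20hr seeding at 37C/5% CO2, then compound plus 1nM isoproterenol agonist mix for 0.5hr RT. Homogeneous time-resolved fluorescence cAMP detection after 1hr, expressed as 665/615 nm ratio.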

[20] = p53 small molecule agonists, cell-based qHTS assay (AID 1963582; active means well fitted activation curve with a large enough effect in the signal ratio in the repeat runs, not every such curve was filed as active; the % refers to the signal ratio)
Method in brief: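 Cells carrying a p53-responsive bla reporter are treated with test compounds for 16 h at 37 C; beta-lactamase activity is then detected with LiveBLAzer B/G FRET substrate after 2 h at room temperature.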
On the % scale 0 is the no-effect control and ±100 the full control effect.

CO/N=C(/C(=O)OC)c1ccccc1COc1ccccc1C
inactive: Potency [1] | Potency [2] | Potency [3] | Potency [4] | Potency [5] | Potency [6] | Potency [7] | Potency [8] | Potency [9] | Potency [10] | Potency [11] | Potency [12] | Potency [13] | Potency [14] | Potency [15]

C[As+](C)(C)CC(=O)[O-]
inactive: Potency [1] | Potency [2] | Potency [3] | Potency [4] | Potency [5] | Potency [6] | Potency [7] | Potency [8] | Potency [9] | Potency [10] | Potency [11] | Potency [12] | Potency [16] | Potency [13] | Potency [17] | Potency [18] | Potency [19] | Potency [14] | Potency [15]

CC1=C(C(=O)O)N2C(=O)[C@@H](N)[C@H]2SC1
inactive: activity change, negative = cytotoxicity [1] 0.0817% [at 19 µM] | activity, positive = activation [2] -0.189% [at 19 µM] | activity change [3] 0.673% [at 11.8 µM, hits give high values] | activation [4] 0.11% [at 15.8 µM] | activation [5] -0.375% [at 11.8 µM] | activation [6] -0.214% [at 13.5 µM] | activation [7] -0.0529% [at 13.6 µM] | activity change, negative = cytotoxicity [8] 0.455% [at 13.5 µM] | activity change, negative = cytotoxicity [9] 4.3e-05% [at 13.5 µM] | activation [20] 0.428% [at 13.5 µM] | activity, negative = inhibition [11] 25.1% [at 12.7 µM] | activation [12] 1.93% [at 15.9 µM] | activity, negative = inhibition [16] -6.26% [at 12.6 µM] | activation [13] 0% [at 15.8 µM] | activation [17] -0.165% [at 19 µM] | activity change, negative = inhibition [18] -4.67% [at 18.9 µM] | activity change, negative = inhibition [19] 2.77% [at 19 µM] | activation [14] -15.4% [at 19 µM] | activity change, negative = inhibition [15] -2.19% [at 18.9 µM]

Oc1cc(Cl)cc(Cl)c1
inactive: Potency [1] | Potency [2] | Potency [3] | Potency [4] | Potency [5] | Potency [6] | Potency [7] | Potency [8] | Potency [9] | Potency [10] | Potency [11] | Potency [12] | Potency [16] | Potency [13] | Potency [18] | Potency [19] | Potency [14] | Potency [15]

From PubChem BioAssay (Tox21)
